SMILES strings stand for the structures. A number with no mark means an inactive call. The call rests on the fitted dose curve; in most records, active means well fitted curve in the direction sought with a large enough effect; inconclusive means small, poorly fitted or top-dose-only effect, or another doubt; inactive means no such curve, though single readings can be large or run the other way.

A short description of the assay: Quantitative high throughput screen to test cell viability of anti-malarial compounds targeting the delayed death phenotype. To be noted: HepG2 viability, CellTiter-Glo luminescence, 48 h. An excerpt: NIH Molecular Libraries Probe Production Network [MLPCN] NIH Chemical Genomics Center [NCGC] MLPCN Grant: R21 NS059500 Assay Provider: David Fidock and Eric Ekland, Columbia University The goal of this screen is to measuer the cytoxoxicity (against HepG2 cell line) of a set of anti-malarial compounds that target the delayed death pheonotype, by inhibiting the development of the apicoplast in the malarial parasite Plasmodium falciparum (described below) The biochemical processes that make this organelle essential for erythrocytic stage parasites are not well understood. However, antibiotics, such as azithromycin and tetracycline, which target the apicoplast translational machinery, have a potent antimalarial effect. […] We have developed a cell-based assay that measures parasite growth based on the expression of an integrated copy of a firefly luciferase reporter. To detect small molecules that cause this 'delayed death' phenotype, erythrocytes infected with the luciferase-expressing parasites were incubated with compounds for either one or two generations, corresponding to 48 and 96 hours, respectively. Compounds that inhibit parasite growth in the second generation, but not the first, should be enriched in antimalarials that target the apicoplast. Growth inhibition is detected by a decrease in luciferase activity
Cells were plated at a density of 2000 cells/well/5uL in 1536 well white tissue culture plate with culture medium. Triplicate plates were prepared. Plates were incubated at 37C, 5% CO2 for 5 hours and then 23nL of compounds and positive control were transferred to the assay plates. Tetraoctylammonium bromide was added as a positive control. Plates were then incubated at 37C, 5% CO2 for 48 hours. 5 uL of CellTitler-Glo buffer was added to each well and then incubated for 30 min at room temperature. Luminescence was measured using ViewLux (1 second, slow, 2X).
On the technique in general: ATP-based viability assays read luminescence as a measure of living cells.
In the case of `CO[C@H]1[C@H](O[C@H]2O[C@@H](C)[C@@H](O[C@@H]3C[C@](C)(O)[C@H](O)[C@H](C)O3)[C@@H](N(C)C)[C@@H]2O)[C@@H](CC=O)C[C@@H](C)[C@@H](O[C@H]2CC[C@H](N(C)C)[C@H](C)O2)/C=C\C=C/C[C@@H](C)OC(=O)C[C@H]1O`, the max response was 5.01%.
On to `COc1ccc2cc3cc(C(=O)Nc4ccc5c(c4)OCO5)oc3nc2c1`, for which the max response was -29.2%.
Turning to `c1csc(CNc2ncnc3nc[nH]c23)c1`, the max response was 12.9%.
